Compounds with a hit are over-represented: about 5.4% of the library has one in this group of screens.
rCAG RNA binder: binders of r(CAG) RNA repeats, primary screen, biochemical, fluorescence. actives 1.3% (n = 370,000). inhibition, % at 3 µM. r(CAG) RNA repeat, TO-PRO-1 dye displacement fluorescence;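 active = inhibition above the plate cutoff, the mean of all test compounds on that plate plus 3 SD, cut at about 35% in these data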;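 also: higher means more dye released from RNA so lower well fluorescence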
A3A deaminase: APOBEC3A ssDNA deaminase inhibitors, primary screen, selectivity assay for APOBEC3G inhibitor project, biochemical, FAM/TAMRA oligo cleavage fluorescence | DNA dC->dU-editing enzyme APOBEC-3A (Homo sapiens), P31941 | recombinant A3A, FAM/TAMRA ssDNA deamination fluorescence | inhibition, % at 20 µM | actives 0.41% (n = 330,000) | AID 493011, 2011;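 active = at least 40% inhibition at 20 µM here, with at most 30% in a related deaminase screen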
ALR H2O2 inh: inhibitors of human ALR sulfhydryl oxidase, primary screen, biochemical, H2O2 detection, HRP-luminol luminescence, single point. FAD-linked sulfhydryl oxidase ALR (Homo sapiens), P55789. AID 485317, 2010. purified ALR, DTT oxidation. actives 3.8% (n = 290,000). inhibition, % (concentration not given with the values);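 active = mean replicate inhibition above about 79%, with every replicate also reaching it, limit read from the data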
PHOSPHO1 block: PubChem AID 1565; Phosphoethanolamine/phosphocholine phosphatase (Homo sapiens), Q8TCT1; inhibition, % at 13.3 µM; recombinant PHOSPHO1, absorbance phosphatase assay; actives 1.1% (n = 290,000); in the data active = inhibition above about 60%
aDG glyco up: activators of alpha-DG glycosylation, primary screen, uHTS, Pro5-aDG cells, AlphaScreen; alpha-DG glycosylation AlphaScreen (IIH6); 0% Pro5, 100% B10-LARGE cell signal; activation, % at 10 µM; actives 0.22% (n = 360,000); AID 624168, 2012;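 active = activation of at least 8% versus controls, or a plate z-score of at least 8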;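 also: Pro5 are CHO cells carrying HIG-tagged alpha-DG that lacks glycosylation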
APOBEC3G inh: APOBEC3G DNA deaminase inhibitors, primary screen, biochemical, fluorescence, single-stranded DNA substrate, uHTS; DNA dC->dU-editing enzyme APOBEC-3G (Homo sapiens), Q9HC16; recombinant A3G, ssDNA deamination FAM/TAMRA fluorescence; inhibition, % at 20 µM; actives 0.28% (n = 330,000); AID 493012, 2011;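 active = inhibition of at least 40% at 20 µM, with no more than 30% in the related APOBEC3A deaminase screen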
Target sequence (Q9HC16 whole entry, looked up): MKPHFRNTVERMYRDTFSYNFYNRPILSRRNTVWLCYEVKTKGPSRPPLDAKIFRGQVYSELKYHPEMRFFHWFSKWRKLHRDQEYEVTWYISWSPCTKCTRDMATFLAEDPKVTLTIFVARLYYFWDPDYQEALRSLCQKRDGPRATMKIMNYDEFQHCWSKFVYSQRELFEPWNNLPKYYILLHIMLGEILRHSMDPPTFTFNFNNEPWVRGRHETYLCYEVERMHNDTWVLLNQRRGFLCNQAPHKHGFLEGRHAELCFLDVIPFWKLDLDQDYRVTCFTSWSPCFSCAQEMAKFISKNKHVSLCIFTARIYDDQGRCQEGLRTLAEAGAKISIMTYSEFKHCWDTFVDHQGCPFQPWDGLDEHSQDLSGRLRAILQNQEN
Each line names hits and unclear results; the compound was inactive in the other large screens.

COC(=O)c1ccc2c(=O)n(Cc3ccco3)c(SCC(=O)Nc3ccc(C)c(Cl)c3)nc2c1	ALR H2O2 inh 100
O=C(CN(c1ccccc1)S(=O)(=O)c1ccccc1)Nc1ccccc1C(=O)NCc1ccco1	none
COc1ccc(N2CCN(C(=O)Nc3ccccc3Cl)CC2)cc1	ALR H2O2 inh 87
CC(C)Oc1ccc(CNC(=S)N/N=C/c2ccc([N+](=O)[O-])cc2)cc1	PHOSPHO1 block 74
CCCc1nc(SCC(=O)c2ccc(F)cc2)c2ccccc2n1	ALR H2O2 inh 99
O=c1c(C(c2ccc(Cl)cc2)c2c(O)nc3n(c2=O)CCS3)c(O)nc2n1CCS2	ALR H2O2 inh 98
CC(NC(=O)c1cccc(N(C)C)c1)c1ccc(-n2ccnc2)cc1 (centres undefined)	ALR H2O2 inh 97.7
O=S(=O)(Nc1cccc(S(=O)(=O)N2CCCCCC2)c1)c1ccccc1	none
CCOC(=O)Cc1cnc(NC(=O)CSc2nc(C(C)C)cc(=O)[nH]2)s1	none
O=C(Cn1cc(-c2ccccn2)nn1)NS(=O)(=O)c1cccc(OC(F)F)c1	none (no result: A3A deaminase, ALR H2O2 inh, PHOSPHO1 block, APOBEC3G inh)
COc1ccc(-n2ccnc(SCC(=O)NCc3ccccc3Cl)c2=O)cc1	ALR H2O2 inh 99.2
COC(=O)[C@]12C[C@H](CC(=O)N3CCSCC3)C(=O)N(Cc3cccc4ccccc34)C1=C[C@H](C1CCCC1)O[C@@H]2C	none (no result: A3A deaminase, ALR H2O2 inh, PHOSPHO1 block, aDG glyco up, APOBEC3G inh)
CCN(CC)CCCNC(=O)c1cn(C(C)c2ccccc2)nn1 (centres undefined)	none (no result: A3A deaminase, ALR H2O2 inh, PHOSPHO1 block, aDG glyco up, APOBEC3G inh)
COc1cccc(N(C)C(=O)[C@@H](C2CC2)[C@@H](O)c2ccc3ccccc3c2)c1	none (no result: A3A deaminase, ALR H2O2 inh, PHOSPHO1 block, aDG glyco up, APOBEC3G inh)
Cn1c(CNC(=O)c2ccco2)nnc1SCC(=O)c1ccc(F)cc1	ALR H2O2 inh 86
N#Cc1ccc(OCC(=O)OCC(=O)Nc2ccc(N3CCOCC3)cc2)cc1	ALR H2O2 inh 94 (no result: PHOSPHO1 block)
O=C(NCCCc1ccccc1)OC1CC2CC1[C@H]1CCCCN1[C@H]2Cc1ccccc1 (some centres undefined)	none (no result: A3A deaminase, ALR H2O2 inh, PHOSPHO1 block, aDG glyco up, APOBEC3G inh)
CC(C)CNc1cccc2c1S(=O)(=O)N(Cc1cn(Cc3ccc(F)cc3)nn1)Cc1ccccc1O2	none (no result: A3A deaminase, ALR H2O2 inh, PHOSPHO1 block, aDG glyco up, APOBEC3G inh)
COc1cccc(N2CCN(c3ccc4nnc(CCC(=O)Nc5ccccc5OC)n4n3)CC2)c1	ALR H2O2 inh 80
CC(C)C(=O)Nc1ccc(N2CCCC2)cc1	none
O=C(CSc1nc2ccccc2n1Cc1ccccc1Cl)NN=C/C(Br)=C/c1ccccc1	none (no result: A3A deaminase, ALR H2O2 inh, PHOSPHO1 block, aDG glyco up, APOBEC3G inh)
CCc1ccc(N2CC(C(=O)OCC(=O)N(CC)c3c(N)n(Cc4ccccc4)c(=O)[nH]c3=O)CC2=O)cc1 (centres undefined)	none (no result: A3A deaminase, ALR H2O2 inh, PHOSPHO1 block, APOBEC3G inh)
Cc1cc(O)c(C(C)C)cc1N=C1CSC(=O)N1	PHOSPHO1 block 86.6
CCN1CCCc2cc(CN(CCN3CCOCC3)C(=S)Nc3ccc(OC)c(Cl)c3)ccc21	ALR H2O2 inh 99
CCOC(=O)C1=C(O)/C(=C/c2cc(OC)c(OC)c(OC)c2)SC1=Nc1ccc(OC)cc1	none
CCCOC(=O)Nc1ccc(N2CCCCC2)cc1	ALR H2O2 inh 97.1
COc1ccc(OC)c2c(C)cc(N3CCCN(C)CC3)nc12	ALR H2O2 inh 97.5
COc1ccc(C(=O)Nc2ccccc2C(=O)NC2CC2)c(OC)c1OC	none (no result: A3A deaminase, ALR H2O2 inh, PHOSPHO1 block, APOBEC3G inh)
COCc1[nH]nc2c1C(c1ccc(Br)cc1)N(c1ccc(OC)cc1)C2=O (centres undefined)	none (no result: A3A deaminase, ALR H2O2 inh, PHOSPHO1 block, aDG glyco up, APOBEC3G inh)
O=C1C=C(N(CCO)Cc2ccccc2)c2ccccc2C1=O	aDG glyco up 14.2 (no result: rCAG RNA binder, A3A deaminase, ALR H2O2 inh, APOBEC3G inh)
Cc1cccc(/C=N/Nc2nncc3ccccc23)c1	ALR H2O2 inh 97
CCOC(=O)c1cc(-c2ccccc2)sc1N	ALR H2O2 inh 98.7
C=CCc1cccc(C=NNC(=O)c2ccco2)c1O	none (no result: A3A deaminase, ALR H2O2 inh, PHOSPHO1 block, aDG glyco up, APOBEC3G inh)
Cn1cc(-c2csc(C(O)(c3ccccc3)C(F)(F)F)n2)cn1 (centres undefined)	none (no result: A3A deaminase, ALR H2O2 inh, PHOSPHO1 block, APOBEC3G inh)
Cc1nn(-c2nnc(C)c(=O)[nH]2)c(C)c1SCC(=O)Nc1ccc(F)cc1	ALR H2O2 inh 98.9

Screening results from PubChem BioAssay.
